# Measured values: PubChem BioAssay
# Calls of active or inactive are those of the source.
# Legend:
# [1] = system: Plasmodium falciparum Sir2 (PF13_0152, Sir2A); experiment: Plasmodium falciparum Sir2A binding compounds – biochemical, small-molecule microarray, 635 nm fluorescence, primary screen (AID 1098); conditions: fluorescence 635 nm, higher = more signal;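 note: score merges spot fluorescence intensity with its signal-to-noise ratio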
# [2] = probe aDKK1 binding to arrayed compounds – biochemical, biotinylated probe, 635/667 nm fluorescence, primary screen (AID 1099); conditions: small-molecule microarray, higher = more signal;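 note: score merges 667nm spot fluorescence with signal to noise across triplicate slides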
# [3] = probe aCHRDL2 binding to arrayed compounds – biochemical, biotinylated probe, 635/667 nm fluorescence, primary screen (AID 1100); conditions: small-molecule microarray, higher = more signal
# [4] = change in splice reporter luminescence, either direction, cell-based, HEK293, spliceosome inhibition project, primary screen (AID 1101); conditions: HEK293 splicing luciferase reporter, 24 h, higher = more signal, called active from +8 up or from −8 down;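 note: HEK293 cells carrying a splicing-competent luciferase reporter gene; test concentration not given here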
# [5] = biological target: Fibroblast growth factor 10 (Homo sapiens) (UniProt O15520); experiment: compounds binding fibroblast growth factor 10 – biochemical, small-molecule microarray, 635 nm fluorescence, primary screen (AID 1102); conditions: FGF10 binding, fluorescence 635 nm, higher = more signal
# Chain of Fibroblast growth factor 10 (Homo sapiens) (O15520 whole entry, looked up): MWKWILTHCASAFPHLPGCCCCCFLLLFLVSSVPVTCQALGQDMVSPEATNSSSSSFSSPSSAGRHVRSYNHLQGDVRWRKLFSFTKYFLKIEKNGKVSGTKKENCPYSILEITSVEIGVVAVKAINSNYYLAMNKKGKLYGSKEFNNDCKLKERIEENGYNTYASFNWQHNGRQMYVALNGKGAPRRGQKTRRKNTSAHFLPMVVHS
# [6] = system: glycogen synthase kinase-3 (GSK3A per assay name; protocol says GSK3B); experiment: compounds binding glycogen synthase kinase-3 – biochemical, small-molecule microarray, 635 nm fluorescence, GSK3A, primary screen (AID 1103); conditions: fluorescence 635 nm, higher = more signal; note: the record names both GSK3A and GSK3B
# [7] = biological target: Epidermal growth factor receptor (Homo sapiens) (UniProt P00533); experiment: compounds binding epidermal growth factor receptor – biochemical, small-molecule microarray, 635 nm fluorescence, primary screen (AID 1104); conditions: EGFR binding, higher = more signal;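 note: score merges 667 nm emission intensity with spot signal to noise over triplicate slides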
# Chain of Epidermal growth factor receptor (Homo sapiens) (P00533 whole entry, looked up): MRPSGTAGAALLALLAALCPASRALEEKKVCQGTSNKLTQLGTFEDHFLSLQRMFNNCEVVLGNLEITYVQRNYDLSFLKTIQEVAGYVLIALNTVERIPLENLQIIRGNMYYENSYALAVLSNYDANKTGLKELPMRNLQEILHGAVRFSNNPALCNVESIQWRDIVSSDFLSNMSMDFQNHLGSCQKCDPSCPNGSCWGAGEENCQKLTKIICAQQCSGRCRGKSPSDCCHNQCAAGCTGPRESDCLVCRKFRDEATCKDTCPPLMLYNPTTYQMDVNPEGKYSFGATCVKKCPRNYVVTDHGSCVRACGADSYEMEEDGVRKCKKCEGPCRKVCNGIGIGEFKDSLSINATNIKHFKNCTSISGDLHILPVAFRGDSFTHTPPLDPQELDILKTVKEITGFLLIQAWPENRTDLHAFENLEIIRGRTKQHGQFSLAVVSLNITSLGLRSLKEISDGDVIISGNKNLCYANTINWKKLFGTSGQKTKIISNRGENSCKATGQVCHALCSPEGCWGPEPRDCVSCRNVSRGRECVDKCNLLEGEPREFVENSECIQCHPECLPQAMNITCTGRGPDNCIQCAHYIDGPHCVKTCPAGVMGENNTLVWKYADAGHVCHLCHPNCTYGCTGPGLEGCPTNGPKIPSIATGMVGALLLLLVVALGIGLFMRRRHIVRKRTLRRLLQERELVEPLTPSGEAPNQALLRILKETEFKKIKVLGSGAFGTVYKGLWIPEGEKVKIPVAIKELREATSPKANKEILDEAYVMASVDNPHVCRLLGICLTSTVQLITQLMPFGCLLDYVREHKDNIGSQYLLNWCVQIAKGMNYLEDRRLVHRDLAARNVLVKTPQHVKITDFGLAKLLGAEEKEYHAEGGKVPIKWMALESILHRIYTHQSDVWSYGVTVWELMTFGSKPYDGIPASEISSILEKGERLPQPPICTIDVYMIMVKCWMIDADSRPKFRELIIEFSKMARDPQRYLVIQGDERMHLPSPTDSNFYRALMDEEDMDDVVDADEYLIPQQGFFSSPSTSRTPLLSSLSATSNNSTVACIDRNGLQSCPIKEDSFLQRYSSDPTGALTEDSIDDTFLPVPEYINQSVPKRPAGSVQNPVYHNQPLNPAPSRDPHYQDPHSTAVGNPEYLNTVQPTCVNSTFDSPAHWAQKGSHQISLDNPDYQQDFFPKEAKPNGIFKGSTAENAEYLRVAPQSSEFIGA
# [8] = biological target: Follistatin-related protein 3 (Homo sapiens) (UniProt O95633); experiment: compounds binding follistatin-related protein 3 – biochemical, small-molecule microarray, 635 nm fluorescence, primary screen (AID 1105); conditions: FSTL3 binding, higher = more signal;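 note: score merges emission near 667 nm and signal to noise per printed spot across three slides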
# Chain of Follistatin-related protein 3 (Homo sapiens) (O95633 whole entry, looked up): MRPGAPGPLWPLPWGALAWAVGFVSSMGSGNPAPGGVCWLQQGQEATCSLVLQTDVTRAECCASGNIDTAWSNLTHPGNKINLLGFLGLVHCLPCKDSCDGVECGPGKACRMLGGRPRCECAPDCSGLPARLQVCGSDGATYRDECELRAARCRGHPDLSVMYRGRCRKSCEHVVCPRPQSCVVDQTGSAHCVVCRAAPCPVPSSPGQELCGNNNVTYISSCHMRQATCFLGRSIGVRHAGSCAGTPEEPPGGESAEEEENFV
# [9] = biological target: Dickkopf-related protein 1 (Homo sapiens) (UniProt O94907); experiment: small molecules binding DKK1 protein – biochemical, small-molecule microarray, 635 nm fluorescence scan, primary screen (AID 1106); conditions: higher = more signal;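 note: score merges emission near 667 nm with signal to noise over three replicate slides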
# Chain of Dickkopf-related protein 1 (Homo sapiens) (O94907 whole entry, looked up): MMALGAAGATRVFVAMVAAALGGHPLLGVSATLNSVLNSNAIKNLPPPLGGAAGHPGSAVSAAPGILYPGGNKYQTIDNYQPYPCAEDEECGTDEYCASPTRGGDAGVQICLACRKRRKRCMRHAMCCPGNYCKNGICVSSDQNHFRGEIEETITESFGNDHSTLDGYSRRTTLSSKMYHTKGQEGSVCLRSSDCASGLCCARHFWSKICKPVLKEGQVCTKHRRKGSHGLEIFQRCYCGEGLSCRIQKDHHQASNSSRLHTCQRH
# [10] = system: Inhibin beta A chain (activin A); experiment: small molecules binding activin A – biochemical, small-molecule microarray, 635 nm fluorescence scan, primary screen (AID 1107); conditions: INHBA, higher = more signal;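 note: mouse activin A protein probed at 4.33 µg/mL on printed slides; score merges bound-protein fluorescence near 667 nm with spot signal-to-noise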
# [11] = system: Human papillomavirus type 1a protein E7 (residues 44-93); experiment: small molecules binding HPV E7 44-93 – biochemical, small-molecule microarray, residues 44-93, 635 nm fluorescence, primary screen (AID 1108); conditions: fluorescence 635 nm, higher = more signal;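 note: E7 fragment applied at 1 µg/mL in TBST for 1 h at 4 C; score combines spot fluorescence with its signal to noise ratio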
# [12] = hepatitis C replication reporter changes, two-sided – Huh7 cells, luciferase reporter, HCV replication inhibitor project, primary screen (AID 1109); conditions: Huh7 HCV replicon luciferase reporter, 48 h; higher = more signal;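 note: huh7 hepatoma cells harbouring a luciferase neomycin HCV replicon reporter; luciferase luminescence as measure of HCV replicon replication; test concentration not given here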
# [13] = biological target: Left-right determination factor 2 (Homo sapiens) (UniProt O00292); experiment: small molecules binding LEFTY2 protein – biochemical, small-molecule microarray, 635 nm fluorescence scan, primary screen (AID 1110); conditions: higher = more signal
# Chain of Left-right determination factor 2 (Homo sapiens) (O00292 whole entry, looked up): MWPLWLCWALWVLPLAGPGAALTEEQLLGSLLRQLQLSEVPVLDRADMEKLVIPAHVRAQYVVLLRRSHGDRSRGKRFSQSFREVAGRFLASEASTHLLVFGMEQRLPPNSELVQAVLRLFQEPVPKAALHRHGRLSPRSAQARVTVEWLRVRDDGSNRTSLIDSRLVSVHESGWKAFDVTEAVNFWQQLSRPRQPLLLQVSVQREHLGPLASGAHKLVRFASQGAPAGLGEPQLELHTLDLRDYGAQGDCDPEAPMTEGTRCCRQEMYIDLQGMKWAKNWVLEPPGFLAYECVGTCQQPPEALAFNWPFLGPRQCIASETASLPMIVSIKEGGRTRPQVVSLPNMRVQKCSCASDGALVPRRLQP
# [14] = biological target: Calmodulin-1 (Homo sapiens) (UniProt P0DP23); experiment: small molecules binding calmodulin-1 with EGTA – biochemical, small-molecule microarray, Cy5-labelled CALM1, profiling panel (AID 1111); conditions: Cy5-CALM1 binding fluorescence, higher = more signal;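 note: labelled calmodulin applied in Tris saline Tween buffer holding calcium plus EGTA and DTT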
# [15] = biological target: Calmodulin-1 (Homo sapiens) (UniProt P0DP23); experiment: small molecules binding Ca-loaded calmodulin-1 – biochemical, small-molecule microarray, Cy5-labelled CALM1, plus calcium, artefact control for SMM control-protein annotation, profiling panel (AID 1112); conditions: Cy5-CALM1 binding fluorescence, higher = more signal;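 note: score merges spot fluorescence with signal to noise from triplicate slides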
# [16] = probe aWnt5a binding to arrayed compounds – biochemical, biotinylated probe, 635/667 nm fluorescence, primary screen (AID 1113); conditions: small-molecule microarray, higher = more signal;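 note: score merges 667 nm fluorescence intensity with signal-to-noise per printed feature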
# [17] = probe aShh binding to arrayed compounds – biochemical, biotinylated probe, 635/667 nm fluorescence, primary screen (AID 1114); conditions: small-molecule microarray, higher = more signal;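 note: probe is biotin-labelled aShh protein from a stem cell growth factor screen; measures binding of labelled protein to compounds printed on the slide; score merges feature fluorescence at 667 nm with signal-to-noise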
# [18] = probe aNog binding to arrayed compounds – biochemical, biotinylated probe, 635/667 nm fluorescence, primary screen (AID 1115); conditions: small-molecule microarray, higher = more signal;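 note: probe is biotinylated aNog protein used at 0.15 µg/mL for 1 h at 4 C; z-score combines 667 nm fluorescence of each spot with its signal to noise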
# [19] = biological target: Torsin-1A-interacting protein 1 (Homo sapiens) (UniProt Q5JTV8); experiment: compound microarray binding of lysate hLAP1 – cell lysate, small-molecule microarray, COS7 lysate, 635/667 nm fluorescence, primary screen (AID 1116); conditions: 635 nm fluorescence, higher = more signal
# Chain of Torsin-1A-interacting protein 1 (Homo sapiens) (Q5JTV8 whole entry, looked up): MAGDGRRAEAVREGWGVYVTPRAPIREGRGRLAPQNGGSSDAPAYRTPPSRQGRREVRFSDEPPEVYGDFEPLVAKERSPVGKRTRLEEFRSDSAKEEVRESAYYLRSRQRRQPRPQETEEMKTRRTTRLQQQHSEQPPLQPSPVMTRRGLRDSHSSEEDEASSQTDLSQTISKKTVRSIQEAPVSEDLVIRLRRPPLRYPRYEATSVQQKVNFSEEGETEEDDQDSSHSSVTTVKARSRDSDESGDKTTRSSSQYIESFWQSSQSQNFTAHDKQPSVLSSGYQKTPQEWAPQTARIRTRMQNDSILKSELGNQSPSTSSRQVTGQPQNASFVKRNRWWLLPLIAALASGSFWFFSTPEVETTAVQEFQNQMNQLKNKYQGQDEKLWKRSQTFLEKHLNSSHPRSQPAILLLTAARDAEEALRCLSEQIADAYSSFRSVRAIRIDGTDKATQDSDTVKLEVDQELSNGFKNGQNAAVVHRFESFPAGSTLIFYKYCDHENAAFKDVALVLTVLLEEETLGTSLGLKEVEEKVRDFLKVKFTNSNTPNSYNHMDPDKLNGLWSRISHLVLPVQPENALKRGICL
# [20] = biological target: Alpha-bungarotoxin (Bungarus multicinctus) (UniProt P60615); experiment: compounds binding labelled alpha-BTX control protein – biochemical, small-molecule microarray, Alexa647 label, 635/667 nm fluorescence, artefact control for SMM control protein annotation, profiling panel (AID 1117); conditions: alpha-BTX-A647 binding fluorescence, higher = more signal
# Chain of Alpha-bungarotoxin (Bungarus multicinctus) (P60615 whole entry, looked up): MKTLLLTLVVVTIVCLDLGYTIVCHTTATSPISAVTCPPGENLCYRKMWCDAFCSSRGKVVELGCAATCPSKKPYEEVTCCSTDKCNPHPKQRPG
SMILES,composite z-score [1],composite z-score [2],composite z-score [3],z-score [4],composite z-score [5],composite z-score [6],composite z-score [7],composite z-score [8],composite z-score [9],composite z-score [10],composite z-score [11],z-score [12],composite z-score [13],composite z-score [14],composite z-score [15],composite z-score [16],composite z-score [17],composite z-score [18],composite z-score [19],composite z-score [20]
C[C@]1(C(=O)NCCN2CCOCC2)c2ccccc2C(=O)N(Cc2ccc(OC(F)(F)F)cc2)[C@H]1c1ccc(CO)cc1,0.654,-0.103,0.604,0.396 (inactive),-0.564,-0.254,-1.39,-0.381,-1.33,-0.017,1.44,-0.705,-1.24,0.084,-0.0325,-0.252,-0.503,-0.313,0.836,0.396
COC(=O)[C@@]1(Cc2ccccc2)[C@H]2c3cc(C(=O)N4CCCC4)n(Cc4cc(F)cc5c4OCOC5)c3C[C@H]2CN1C(=O)c1ccccc1,1.54,0.513,1.1,-0.955 (inactive),1.22,0.0232,-0.12,0.286,-0.66,0.538,0.0951,-0.592,-0.655,1.08,0.641,0.14,0.688,1.93,1.74,0.468
[N-]=[N+]=NCc1ccccc1C[C@@]1(C(=O)NCCN2CCOCC2)N=C(c2ccc(OCCCO)cc2)O[C@@H]1c1ccccc1N=[N+]=[N-],1.15,0.75,0.45,-1.7 (inactive),0.778,1.08,0.283,0.325,-0.194,0.822,1.4,-3.07,-0.429,1.16,0.415,0.168,0.0141,0.78,0.948,1.89
Cc1ccc(S[C@]2(C(=O)NC3CC3)CC(=O)N(Cc3ccccc3Cl)[C@@H]2c2ccc(CO)cc2I)cc1,1.35,0.633,0.873,-0.447 (inactive),1.4,1.27,-0.172,0.41,0.122,1.03,1.45,-1.57,-0.355,0.156,-0.274,0.109,0.0062,-0.429,0.769,0.939
CC(C)CNC(=O)[C@@]1(c2ccc([N+](=O)[O-])cc2)CC(=O)N(C2CCCCC2)[C@@H]1c1ccc(CO)cc1I,1.67,0.349,0.641,-0.721 (inactive),0.489,-0.198,-0.519,-0.16,-0.477,0.138,1.11,-2.3,-0.609,0.779,0.379,-0.0417,-0.16,-0.279,0.341,0.817
CC(C)N1C(=O)[C@@]2(c3ccc([N+](=O)[O-])cc3)CC(=O)N(C3CCCCC3)[C@@H]2c2ccc(CO)cc21,0.29,-0.227,-0.173,0.403 (inactive),0.269,0.172,-0.137,0.656,0.501,0.859,-0.242,0.711,0.11,-0.561,-0.593,-0.1,-0.0553,-0.305,0.214,0.329
CC(C)CN1C(=O)[C@@]2(Cc3ccccc31)c1ccccc1C(=O)N(Cc1ccccc1C(F)(F)F)[C@H]2c1ccc(CO)cc1,0.957,-0.0363,0.223,-0.596 (inactive),-0.621,-1.59,-0.478,-0.676,-1.05,0.731,-1.57,0.186,-0.584,-0.566,-0.815,-0.2,-0.138,-0.303,-1.07,0.14
COc1ccc([Si](C)(C)[C@@H]2[C@@H](CC(=O)N3CCC[C@H]3CO)O[C@]3(C(=O)N(Cc4ccc(N5C(=O)c6cccc7cccc5c67)cc4)c4ccccc43)[C@H]2C)cc1,1.56,-0.184,-0.2,-1.11 (inactive),1.38,1.29,0.564,1.06,0.587,0.231,1.45,-2.25,0.515,0.692,-0.292,-0.0437,0.14,-0.37,1.44,1.82
COCCCNC(=O)[C@]1(Cc2ccccc2CN=[N+]=[N-])N=C(c2ccc(OCCCO)cc2)O[C@@H]1c1ccccc1,0.465,0.383,0.775,-0.697 (inactive),0.573,0.778,-0.251,0.317,-0.817,0.493,1.4,-3.18,-0.369,0.486,0.0518,0.0519,-0.279,-0.225,1,0.543
CN(C)CCCCNC(=O)[C@H]1C[C@H]2C(=O)N[C@@H](CCCCN(C)C)C(=O)N2[C@H]1c1cccc(OCCO)c1,1.12,-0.199,-0.434,-0.404 (inactive),1.21,1.29,0.514,1.11,0.418,0.0714,1.41,0.057,1.17,0.477,-0.167,-0.036,-0.203,0.0721,0.752,0.701
NCCCCCCNC(=O)[C@H]1C[C@H]2C(=O)N[C@@H](Cc3ccccc3)C(=O)N2[C@H]1c1ccc(O)cc1,1.3,0.21,0.456,-1.23 (inactive),-0.0657,0.481,0.92,0.533,0.232,1.1,0.74,0.914,0.338,1.44,1.17,-0.0033,-0.1,-0.0496,1.21,1.55
CCOC(=O)[C@H]1C/C=C/C[C@H](C(=O)OCC)C(=O)O[C@H]2[C@@H](OC)O[C@H](CO)[C@@H](OC(=O)CCc3ccccc3)[C@@H]2OC1=O,0.254,-0.41,0.128,-0.389 (inactive),-0.785,-1.46,-0.741,-1.53,-0.315,0.334,-0.431,-1.85,-1.59,-0.381,0.367,-0.184,-0.0937,1.47,0.162,-0.187
COc1ccc([Si](C)(C)[C@H]2[C@H](CCn3cc([C@H](O)c4ccccc4)nn3)O[C@@]3(C(=O)N(Cc4ccc(N5CCC5=O)cc4)c4ccccc43)[C@@H]2C)cc1,0.995,-0.185,-0.403,0.0121 (inactive),0.865,0.365,0.631,0.855,0.527,0.862,0.73,-0.917,0.656,-0.468,-0.217,-0.16,-0.138,-0.103,0.273,0.54
COc1ccc([Si](C)(C)[C@H]2[C@H](CCn3cc(CCO)nn3)O[C@@]3(C(=O)N(Cc4ccc(N5C(=O)c6cccc7cccc5c67)cc4)c4ccccc43)[C@@H]2C)cc1,0.96,-0.145,-0.564,-2.8 (inactive),0.916,0.682,0.567,1.3,0.652,0.281,1.4,-5.13,0.691,0.778,0.487,-0.117,0.0121,0.298,0.537,1.08
CC(C)C(=C=CC[C@H](O)c1ccc(OCCO)cc1)C[C@H](O)c1cc(Cl)cc(Cl)c1O,0.631,-0.0017,-0.249,-0.492 (inactive),0.893,0.741,0.122,0.699,-0.0061,0.707,0.927,-1.57,0.437,-0.0205,0.134,-0.0125,0.191,0.205,0.413,1.44
O=C1C[C@@](C(=O)NCC(F)(F)F)(c2ccc([N+](=O)[O-])cc2)[C@@H](c2ccc(CO)cc2)N1C1CCCCC1,1.65,0.74,0.843,-0.684 (inactive),0.86,1.31,0.308,1.03,0.172,0.563,1.04,-1.4,0.301,0.769,-0.088,-0.006,0.0898,0.0807,1.9,1.8
COC(=O)[C@@]1(Cc2ccc(F)cc2)[C@H]2c3cc(C(=O)N4CCCC4)n(CCc4c[nH]c5ccc(OC)cc45)c3C[C@H]2CN1C(=O)c1ccccc1,1.03,1.6,1.01,-3.28 (inactive),1.53,1.18,0.763,0.735,0.0605,1.06,1.4,-2.22,0.474,1.92,0.878,1.19,1.17,2.98,0.781,1.23
CCOc1cc(C(O)C2C=CC3C(=O)N(C4CCCCC4)C(=O)C3N2Nc2ccc(OC)cc2)ccc1O (stereo not given),0.692,-0.0443,0.913,-0.556 (inactive),0.423,1.21,0.388,0.741,0.105,0.959,1.41,-0.352,0.208,1.13,0.505,0.0182,0.06,0.796,0.327,1.64
C=CCOC(=O)[C@@H]1[C@H]2C(=O)O[C@H](c3ccccc3)[C@H](c3ccccc3)N2[C@H](c2ccc(OCCOC(=O)[C@H]3C[C@H]4C(=O)N[C@@H](CCCC[N+](C)(C)C)C(=O)N4[C@H]3c3ccc(O)cc3)cc2)[C@@]12C(=O)Nc1ccc(I)cc12,1.6,-0.144,-0.248,-0.178 (inactive),1.46,1.33,1.18,1.51,1.03,0.467,0.505,-0.908,1.05,1.64,-0.116,0.0101,0.147,-0.0927,1.49,1.89
CO[C@H]1O[C@H](CO)[C@@H](OC(=O)Nc2ccccc2-c2ccccc2)[C@H](OC(=O)Nc2ccc3c(c2)OCO3)[C@@H]1OC(=O)Nc1ccc2c(c1)OCO2,1.32,0.198,0.679,-1.14 (inactive),1.05,1.34,0.0757,1.44,0.279,0.691,1.49,-0.841,0.0086,1.24,-0.499,0.0244,0.232,1.21,0.541,1.01
